Inconclusive results are not listed. Values without a mark were called inactive. Calls of active or inactive are those of the source. Calls come from the whole dose curve; as a rule, active = well fitted cell-killing curve with a large enough effect; inconclusive = small, poorly fitted or top-dose-only effect, or effect the other way; inactive = no such curve, though single readings can be large or run the other way.
Experiments:
[1] = Quantitative High-Throughput drug screen in 47 multiple myeloma cell lines against the NCATS MIPE library collection: OCIMY7_PLB cell viability assay (AID 1918987); settings: OCI-MY7 myeloma viability, CellTiter-Glo ATP, 48 h; viability (% of DMSO): at 45.8 µM (top of the series); note: potency is the fitted concentration of half-maximal effect; nearly all actives have a fitted effect of over 65% in size
Summary of the method: (§1)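 ATP-based CellTiter-Glo luminescence after 48 h drug exposure (37 °C, 5% CO2) of 500 myeloma cells per well. DMSO-only wells set 100% viability, media-only wells 0%; MIPE 4.0 library added by pin tool.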

[2] = Quantitative High-Throughput drug screen in 47 multiple myeloma cell lines against the NCATS MIPE library collection: OCIMY5_PLB cell viability assay (AID 1918988); note: potency is the fitted concentration of half-maximal effect; nearly all actives have a fitted effect of over 65% in size
Summary of the method: as §1

[3] = Quantitative High-Throughput drug screen in 47 multiple myeloma cell lines against the NCATS MIPE library collection: U266_ATCC cell viability assay (AID 1919864); note: nearly all actives have a fitted effect of over 35% in size; note: potency is the fitted concentration of half-maximal effect
Summary of the method: as §1

[4] = Quantitative High-Throughput drug screen in 47 multiple myeloma cell lines against the NCATS MIPE library collection: XG6_PLB cell viability assay (AID 1919865); note: potency is the fitted concentration of half-maximal effect; nearly all actives have a fitted effect of over 40% in size
Summary of the method: as §1

[5] = Quantitative High-Throughput drug screen in 47 multiple myeloma cell lines against the NCATS MIPE library collection: VP6_DJ cell viability assay (AID 1919867); note: nearly all actives have a fitted effect of over 40% in size; note: potency is the fitted concentration of half-maximal effect
Summary of the method: as §1

[6] = Quantitative High-Throughput drug screen in 47 multiple myeloma cell lines against the NCATS MIPE library collection: PE2_PLB cell viability assay (AID 1919869); note: nearly all actives have a fitted effect of over 35% in size; note: potency is the fitted concentration of half-maximal effect
Summary of the method: as §1

[7] = Quantitative High-Throughput drug screen in 47 multiple myeloma cell lines against the NCATS MIPE library collection: OPM1_PLB cell viability assay (AID 1918989); note: nearly all actives have a fitted effect of over 40% in size; note: potency is the fitted concentration of half-maximal effect
Summary of the method: as §1

[8] = Quantitative High-Throughput drug screen in 47 multiple myeloma cell lines against the NCATS MIPE library collection: SKMM1_PLB cell viability assay (AID 1919863); settings: SKMM1 myeloma viability, CellTiter-Glo ATP, 48 h; viability: stronger effect = lower value; note: nearly all actives have a fitted effect of over 35% in size
Summary of the method: as §1

[9] = Quantitative High-Throughput drug screen in 47 multiple myeloma cell lines against the NCATS MIPE library collection: UTMC2_PLB cell viability assay (AID 1919868); settings: CellTiter-Glo ATP luminescence, 48 h; viability (% of DMSO control): at 45.8 µM (top of the series); note: nearly all actives have a fitted effect of over 55% in size
Summary of the method: as §1

SMILES	Potency [1]	Potency [2]	Potency [3]	Potency [4]	Potency [5]	Potency [6]	Potency [7]	viability [8] [%]	Potency [9]
O=C1CSC(=O)N1C(CCc1ccncc1)COc1ccc(-c2cccc([N+](=O)[O-])c2)cc1 (configuration not stated)	20.9 µM (active)	2.35 µM (active)	8.33 µM (active)	13.2 µM (active)	4.18 µM (active)	16.6 µM (active)			
CCc1cc(C(C)=NOCc2ccc(C3CCCCC3)c(C(F)(F)F)c2)ccc1CN1CC(C(=O)O)C1	16.6 µM (active)		inactive		11.8 µM (active)		18.7 µM (active)		
OCc1ccccc1O[C@@H]1O[C@H](CO)[C@H](O)[C@H](O)[C@H]1O	26.4 µM (active)		inactive		inactive	inactive	inactive	130	inactive
